# Laboratory results: ChEMBL document CHEMBL1201862, “PubChem BioAssay data set” (2004)
# Hit rate of the full screen: of about 310,000 compounds, about 17,000 (5.5%) were called active. About 11% were inconclusive and are not listed. The rule behind the calls is not given here. Many of the other results were omitted from the sample, so actives are more common in it than they were.
# Target: T1, Nuclear receptor ROR-gamma (Mus musculus) (UniProt P51450)
# T1 sequence (whole entry): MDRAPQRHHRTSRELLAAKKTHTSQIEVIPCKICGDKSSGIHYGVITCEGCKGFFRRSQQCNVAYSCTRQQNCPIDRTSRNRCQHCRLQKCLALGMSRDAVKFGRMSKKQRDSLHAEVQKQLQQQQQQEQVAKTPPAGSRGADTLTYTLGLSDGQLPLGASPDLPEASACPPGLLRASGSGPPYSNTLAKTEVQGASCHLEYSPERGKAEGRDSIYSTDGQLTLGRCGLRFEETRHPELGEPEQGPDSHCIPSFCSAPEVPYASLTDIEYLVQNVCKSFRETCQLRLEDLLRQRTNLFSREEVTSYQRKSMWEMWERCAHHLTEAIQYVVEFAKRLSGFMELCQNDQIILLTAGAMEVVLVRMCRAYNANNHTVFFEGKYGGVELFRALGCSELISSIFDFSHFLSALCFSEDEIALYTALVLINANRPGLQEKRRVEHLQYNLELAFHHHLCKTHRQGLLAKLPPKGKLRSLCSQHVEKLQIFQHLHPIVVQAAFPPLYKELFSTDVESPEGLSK
# Assay: qHTS for inhibitors of ROR gamma transcriptional activity.
# Format: functional
row,SMILES,Potency
1,Cl[Te]1(Cl)OCCO1,15.8 µM (active)
2,COC[C@@H]([C@H](O)[C@H](O)C(=O)NCC[C@H](C)c1nc(/C=C/C[C@@H]2O[C@]3(C[C@@H](O)[C@@H]2C)O[C@H]([C@H](C[C@H](O)[C@H](C)[C@H](O)[C@H](C)/C=C(C)/C(C)=C/C=C/C(C)=C\C#N)OC)[C@H](OP(=O)(O)O)C3(C)C)co1)N(C)C,0.0014 µM (active)
